# Experimental data reported in PubChem BioAssay (NCATS).
# “And” between values parts separate entries of the source, which are not always exact repeats. Equal entries are not always repeated. Values without a mark were called inactive. Records with an inconclusive call do not appear. Where a call stands in place of a potency, no number is given. The source made the active and inactive calls. The call rests on the fitted dose curve; in most records, active means well fitted curve in the direction sought with a large enough effect; inconclusive means small, poorly fitted or top-dose-only effect, or another doubt; inactive means no such curve, though single readings can be large; an effect the other way counts as inactive or inconclusive. *1 amine or outer side, *2 acyl side, *3 side chain or, on linkers, in order; H or OH if unused. Where a SMILES comes first, the peptide text is derived from it. [ ]: non-standard residue; d: D form. X7 = O=C([C@@H](CC(O)CCl)O[*:1])[*:2]; aIle = CC[C@@H](C)[C@H](N)C(=O)O; NMeV = CN[C@H](C(=O)O)C(C)C; NMeA = CN[C@@H](C)C(=O)O; βAla = NCCC(=O)O
# Legend:
# [1] = P-glycoprotein substrates identified in KB-8-5-11 adenocarcinoma cell line, qHTS therapeutic library screen (AID 1346987); further: nearly all actives have a fitted effect of over 65% in size; further: potency means the concentration at half of the fitted maximal effect
# How it was run: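 Compounds are pinned in dose-response onto KB-8-5-11 cells (500 cells/well, colchicine-free medium) and left 72 h at 37 degree C. CellTiter-Glo luminescence then yields AC50 values.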
# [2] = system: Zika virus NS2B-NS3 protease (linked construct); assay: Primary screen NINDS Rhodamine qHTS for Zika virus inhibitors (AID 1347160); further: nearly all actives have a fitted effect of over 55% in size
# How it was run: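 Rhodamine110-peptide cleavage (1.5 µM substrate) by 25 nM linked NS2B-NS3 enzyme at pH 8.0 (Tris, Tween 20), after 15 min RT preincubation with compounds; 15-min fluorescence change normalized to controls and Hill-fitted.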
# [3] = Primary qHTS for inhibitors of nuclear receptor binding SET domain protein 2 (NSD2) in an isogenic RCH-ACV NSD2 p.E1099K mutant (9B) (AID 1645876); further: nearly all actives have a fitted effect of over 70% in size; further: potency means the concentration at half of the fitted maximal effect
# [4] = molecular target: Phospholipid hydroperoxide glutathione peroxidase GPX4 (Homo sapiens) (UniProt P36969); assay: Primary qHTS Assay for Inhibitors of Recombinant Selenoprotein Glutathione Peroxidase 4 (GPX4) (AID 1845192); further: nearly all actives have a fitted effect of over 65% in size
# How it was run: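 NADPH consumption followed by fluorescence at 340/450 nm, t=0 and after 15 min at room temperature. Reaction started with cumene hydroperoxide (0.5 mM final) after 30 min compound–GPX4 preincubation; final 200 nM GPX4, 100 nM GR, 1 mM GSH, 0.5 mM NADPH.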
# [5] = molecular target: Luciferin 4-monooxygenase (Photinus pyralis) (UniProt P08659); assay: Primary firefly luciferase (FLuc) qHTS assay for identification of artifact compounds. (AID 1845220); conditions: outcome: dose series up to 54.1 µM unless noted; further: nearly all actives have a fitted effect of over 60% in size
# How it was run: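 FLuc 10 nM; luciferin 10 uM; ATP 10 uM; Tris-acetate pH 7.6, Mg-acetate 10 mM; 15 min RT preincubation; 5 min reaction; luminescence.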
# [6] = system: Nanoluciferase (engineered Oplophorus gracilirostris luciferase); assay: Primary Nanoluciferase (NLuc) qHTS assay for identification of artifact compounds. (AID 1845222); further: potency means the concentration at half of the fitted maximal effect;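 on activity, negative = inhibition: NLuc secreted into diluted conditioned medium of S16 cells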
# How it was run: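 NLuc from S16 cell medium (1:55) plus test compounds, 15 min, room temperature. Luminescence after Nano-Glo (1:100) addition, 5 min.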
# CRL-7250 = normal cell line; assay: Cytotoxic Profiling of Annotated Libraries Using Quantitative High-Throughput Screening (AID 1296008); conditions: Five cell lines viability, CellTiter-Glo ATP luminescence, 48-72 h; max response: hits give low values; further: nearly all actives have a fitted effect of over 60% in size; further: potency means the concentration at half of the fitted maximal effect
# How it was run: (§1)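 Cytotoxicity was measured as CellTiter-Glo ATP luminescence, read after 10 min at room temperature. Compound treatment of the cells lasted 48 or 72 hr at 37 degrees Celsius in a qHTS format.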
# HEK293 = assay: as above; conditions: Five cell lines viability, CellTiter-Glo ATP luminescence, 48-72 h; max response: hits give low values
# How it was run: as §1
# HaCat = assay: as above; conditions: Five cell lines viability, CellTiter-Glo ATP luminescence, 48-72 h; max response: hits give low values
# How it was run: as §1
# CASKI = assay: Primary qHTS to identify gynecologic anti-cancer compounds using libraries of approved drugs and bioactive compounds (AID 1345084); conditions: Gynecologic cancer cell panel viability, ATPlite luminescence, 48 h; series mostly up to 57.5 µM; further: nearly all actives have a fitted effect of over 55% in size; further: potency means the concentration at half of the fitted maximal effect
# How it was run: (§2)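 Measured: luminescence after ATPlite addition (15 min, RT). Exposure: 48 h, 37 C, 5% CO2.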
# [7] = molecular target: Calcium and integrin-binding protein 1 (Homo sapiens) (UniProt Q99828); assay: Primary qHTS for Identification of Calcium Integrin Binding Protein 1 (CIB1) Competitor (AID 1508620);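 further: GST tagged CIB1 binding a fluorescein labelled alphaIIb integrin peptide tracer; top concentration of the series differs between compounds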
# How it was run: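 CIB1-GST (1 uM final) and compound incubated 15 min at room temperature before adding FITC-alphaIIb peptide tracer (100 nM final). Competition for binding read by fluorescence polarization (ex 480, em 540) after another 15 min at room temperature.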
# [8] = Primary redox qHTS assay for identification of artifact compounds. (AID 1845223)
# How it was run: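 Redox-cycling detection via DTT (250 uM final) oxidation coupled to Amplex Red (25 uM)/HRP (250 mU/mL) in HBSS. 15 min preincubation plus 30 min after DTT, room temperature. Ex/Em 525/598 nm; 4-parameter Hill fit against DMSO and 10 uM DA3003.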
# NIH3T3 = assay: Cytotoxic Profiling of Annotated Libraries Using Quantitative High-Throughput Screening (AID 1296008); conditions: Five cell lines viability, CellTiter-Glo ATP luminescence, 48-72 h; max response: hits give low values; further: nearly all actives have a fitted effect of over 60% in size; further: potency means the concentration at half of the fitted maximal effect
# How it was run: as §1
# C33A = assay: Primary qHTS to identify gynecologic anti-cancer compounds using libraries of approved drugs and bioactive compounds (AID 1345084); conditions: Gynecologic cancer cell panel viability, ATPlite luminescence, 48 h; series mostly up to 57.5 µM; further: nearly all actives have a fitted effect of over 55% in size; further: potency means the concentration at half of the fitted maximal effect
# How it was run: as §2
# Es-2 = assay: as above; conditions: Gynecologic cancer cell panel viability, ATPlite luminescence, 48 h; series mostly up to 57.5 µM
# How it was run: as §2
# Hek293T = assay: as above; conditions: Gynecologic cancer cell panel viability, ATPlite luminescence, 48 h, control line for the selectivity index; series mostly up to 57.5 µM
# How it was run: as §2
# PA-1 = assay: as above; conditions: Gynecologic cancer cell panel viability, ATPlite luminescence, 48 h; series mostly up to 57.5 µM
# How it was run: as §2
# OV90 = assay: as above; conditions: Gynecologic cancer cell panel viability, ATPlite luminescence, 48 h; series mostly up to 57.5 µM
# How it was run: as §2
# Tov-21-G = assay: as above; conditions: Gynecologic cancer cell panel viability, ATPlite luminescence, 48 h; series mostly up to 57.5 µM
# How it was run: as §2
# Tov112D = assay: as above; conditions: Gynecologic cancer cell panel viability, ATPlite luminescence, 48 h; series mostly up to 57.5 µM
# How it was run: as §2
# Sequence of Calcium and integrin-binding protein 1 (Homo sapiens) (Q99828 whole entry, looked up): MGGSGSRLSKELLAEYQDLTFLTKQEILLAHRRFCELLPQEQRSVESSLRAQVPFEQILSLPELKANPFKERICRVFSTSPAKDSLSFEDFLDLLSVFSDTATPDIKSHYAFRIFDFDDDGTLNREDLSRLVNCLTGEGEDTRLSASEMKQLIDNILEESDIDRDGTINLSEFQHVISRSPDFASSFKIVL
# Sequence of Phospholipid hydroperoxide glutathione peroxidase GPX4 (Homo sapiens) (P36969 whole entry, looked up): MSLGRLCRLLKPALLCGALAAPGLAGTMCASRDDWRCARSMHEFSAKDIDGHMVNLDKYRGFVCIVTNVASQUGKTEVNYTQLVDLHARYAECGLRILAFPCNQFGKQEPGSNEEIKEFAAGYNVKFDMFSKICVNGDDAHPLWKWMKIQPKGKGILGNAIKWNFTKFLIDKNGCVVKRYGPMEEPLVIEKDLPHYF
smiles,measurement,setting,value
COc1cc2c(c(OC)c1OC)-c1ccc(SC)c(=O)cc1[C@@H](NC(C)=O)CC2,Potency,[1],0.231 µM (active)
same,Potency,[2],inactive
same,Potency,[3],4.6 nM (active)
same,Potency,[4],inactive
same,outcome,[5],inactive
same,Potency,[6],19 µM (active)
same,Potency,CRL-7250,0.0092 µM (active)
same,Potency,HEK293,0.0082 µM (active)
same,max response,HaCat,4.59%
same,Potency,CASKI,inactive
Cc1sc2c(c1C)C(c1ccc(Cl)cc1)=NC(CC(=O)Nc1ccc(O)cc1)c1nnc(C)n1-2 (configuration not stated),Potency,[2],inactive
same,Potency,[7],inactive
same,Potency,[3],129 nM (active) and 263 nM (active)
same,Potency,[4],inactive
same,outcome,[5],inactive
same,Potency,[6],inactive
same,Potency,[8],inactive
same,Potency,CRL-7250,1.16 µM (active)
same,Potency,HEK293,1.46 µM (active)
same,max response,HaCat,-9.94%
same,Potency,NIH3T3,1.3 µM (active)
same,Potency,C33A,inactive
same,Potency,CASKI,inactive
same,Potency,Es-2,inactive
same,Potency,Hek293T,inactive
same,Potency,PA-1,1.78 µM (active)
CN1CCN(c2nc3ccccc3nc2Cl)CC1,Potency,[1],inactive
same,Potency,[2],inactive
same,Potency,[7],inactive
same,Potency,[3],inactive
same,Potency,[4],inactive
same,outcome,[5],inactive
same,Potency,[6],inactive
same,Potency,[8],inactive
same,max response,CRL-7250,-8.1%
same,outcome,HEK293,inactive
same,outcome,NIH3T3,inactive
same,Potency,C33A,inactive
same,Potency,CASKI,inactive
same,Potency,Es-2,inactive
same,Potency,Hek293T,inactive
same,Potency,OV90,inactive
same,Potency,PA-1,inactive
same,Potency,Tov-21-G,inactive
same,Potency,Tov112D,inactive
CC(=O)O[C@H]1CC[C@@]2(CI)C(=CC[C@@H]3[C@@H]2CC[C@]2(C)C(=O)CC[C@@H]32)C1,Potency,[1],inactive
same,Potency,[2],inactive
same,outcome,[5],inactive
same,Potency,[6],inactive
same,outcome,CRL-7250,inactive
same,max response,HEK293,-18.2%
same,outcome,HaCat,inactive
same,max response,NIH3T3,0.959%
same,Potency,C33A,inactive
same,Potency,CASKI,inactive
same,Potency,Es-2,inactive
same,Potency,Hek293T,inactive
same,Potency,OV90,inactive
same,Potency,PA-1,inactive
same,Potency,Tov-21-G,inactive
same,Potency,Tov112D,inactive
N#Cc1cn([C@@H]2O[C@H](CO)[C@H](O)[C@@H]2O)c2ncnc(N)c12,Potency,[1],0.0206 µM (active)
same,Potency,[2],inactive
same,Potency,[7],inactive
same,Potency,[3],12.9 nM (active)
same,Potency,[4],inactive
same,outcome,[5],inactive
same,Potency,[6],inactive
same,Potency,[8],inactive
same,Potency,CRL-7250,0.058 µM (active)
same,Potency,HEK293,0.0461 µM (active)
same,Potency,HaCat,0.092 µM (active)
same,Potency,CASKI,0.282 µM (active)
same,Potency,Tov112D,0.316 µM (active)
C=C(CO)C(=O)O[C@H]1CC(=C)[C@@H]2C[C@H](O)C(=C)[C@@H]2[C@H]2OC(=O)C(=C)[C@@H]21,Potency,[1],inactive
same,Potency,[2],inactive
same,Potency,[7],inactive
same,Potency,[3],4500 nM (active)
same,Potency,[4],inactive
same,Potency,[6],inactive
same,Potency,[8],inactive
same,max response,CRL-7250,-4.04%
same,Potency,HEK293,5.7 µM (active)
same,max response,HaCat,4.94%
same,Potency,C33A,inactive
same,Potency,CASKI,inactive
same,Potency,Hek293T,inactive
same,Potency,OV90,inactive
same,Potency,PA-1,inactive
same,Potency,Tov-21-G,inactive
same,Potency,Tov112D,inactive
CC[C@@H](C)[C@@H]1NC(=O)[C@@H]2CCCN2C(=O)[C@@H](CC(O)CCl)OC(=O)CCNC(=O)[C@H](C)N(C)C(=O)[C@H](C(C)C)N(C)C1=O (some centres not stated) (cyclo([NMeA][βAla][X7]P[aIle][NMeV])),Potency,[1],inactive
same,Potency,[2],inactive
same,Potency,[7],inactive
same,Potency,[3],608 nM (active)
same,outcome,[5],inactive [at 25.7 µM]
same,Potency,[6],inactive
same,Potency,[8],inactive
same,Potency,CRL-7250,0.968 µM (active)
same,Potency,HEK293,0.685 µM (active)
same,max response,HaCat,-21.3%
same,Potency,NIH3T3,2.43 µM (active)
same,Potency,C33A,4.47 µM (active)
same,Potency,CASKI,inactive
same,Potency,Es-2,4.47 µM (active)
same,Potency,OV90,0.447 µM (active)
same,Potency,PA-1,1 µM (active)
same,Potency,Tov-21-G,inactive
same,Potency,Tov112D,3.55 µM (active)
CCC1=CC2CN3CCc4c([nH]c5ccccc45)[C@@](C(=O)OC)(C2)[C@@H]13,Potency,[2],inactive
same,Potency,[7],inactive
same,outcome,[5],inactive
same,Potency,[6],inactive
same,Potency,[8],inactive
same,max response,CRL-7250,-21.4%
same,max response,HEK293,-6.65%
same,max response,HaCat,-7.15%
same,Potency,C33A,inactive
same,Potency,CASKI,inactive
same,Potency,Es-2,inactive
same,Potency,Hek293T,inactive
same,Potency,OV90,inactive
same,Potency,PA-1,inactive
same,Potency,Tov-21-G,inactive
same,Potency,Tov112D,inactive
CO[C@@H]1C[C@H](O[C@H]2CC[C@@]3(C)C(CCC4C3CC[C@]3(C)[C@@H](C5=CC(=O)OC5)[C@@H](OC(C)=O)CC43O)C2)O[C@H](C)[C@@H]1O[C@H]1O[C@H](CO[C@@H]2O[C@H](CO)[C@@H](O)[C@H](O)[C@H]2O)[C@@H](O)[C@H](O)[C@H]1O (some centres not stated),Potency,[1],0.873 µM (active)
same,Potency,[2],inactive
same,Potency,[7],inactive
same,Potency,[3],346 nM (active)
same,Potency,[4],inactive
same,"activity change, negative = inhibition",[5],-3.37% [at 11.6 µM]
same,"activity, negative = inhibition",[6],1.29% [at 11.6 µM]
same,redox activity (% of DA3003),[8],15.6% [at 11.5 µM]
same,Potency,CRL-7250,0.491 µM (active)
same,Potency,HEK293,0.873 µM (active)
same,Potency,HaCat,1.55 µM (active)
same,max response,NIH3T3,-8.42%
same,Potency,C33A,0.631 µM (active)
same,Potency,Es-2,1.26 µM (active)
same,Potency,Hek293T,2 µM (active)
same,Potency,PA-1,2 µM (active)
same,Potency,Tov-21-G,0.794 µM (active)
same,Potency,Tov112D,0.316 µM (active)
C[C@]12CC[C@H]3[C@@H](CCC4=C/C(=N/OCC(=O)O)CC[C@@]43C)[C@@H]1CC[C@@H]2O,Potency,[1],inactive
same,Potency,[2],inactive
same,Potency,[7],inactive
same,Potency,[3],inactive
same,Potency,[4],inactive
same,outcome,[5],inactive
same,Potency,[6],inactive
same,Potency,[8],inactive
same,max response,CRL-7250,-2.05%
same,max response,HEK293,-5.05%
same,max response,HaCat,-24.1%
same,max response,NIH3T3,3.02%
same,Potency,C33A,inactive
same,Potency,CASKI,inactive
same,Potency,Es-2,inactive
same,Potency,Hek293T,inactive
same,Potency,OV90,inactive
same,Potency,PA-1,inactive
same,Potency,Tov-21-G,inactive
same,Potency,Tov112D,inactive
CN1C[C@@H]2CN(c3ccc(-c4ccccc4)nn3)C[C@@H]2C1,Potency,[1],inactive
same,Potency,[2],inactive
same,Potency,[7],inactive
same,Potency,[3],inactive
same,Potency,[4],inactive
same,outcome,[5],inactive
same,Potency,[6],inactive
same,Potency,[8],inactive
same,max response,CRL-7250,2.36%
same,max response,HEK293,-5.4%
same,max response,HaCat,-2.1%
same,outcome,NIH3T3,inactive
same,Potency,C33A,inactive
same,Potency,Es-2,inactive
same,Potency,Hek293T,inactive
same,Potency,OV90,inactive
same,Potency,PA-1,inactive
same,Potency,Tov-21-G,inactive
same,Potency,Tov112D,inactive
